# Data from PubChem BioAssay (NCATS).
# Inconclusive results are not listed. A call without a number means that no potency is given here. Active and inactive are the calls of the source. Unless noted, the call rests on the fitted dose curve; in most records, active means well fitted curve in the direction sought with a large enough effect; inconclusive means small, poorly fitted or top-dose-only effect, or another doubt; inactive means no such curve, though single readings can be large; an effect the other way counts as inactive or inconclusive.
# How the values were obtained:
# [1] = target: Aldehyde dehydrogenase, mitochondrial (Homo sapiens) (UniProt P05091); experiment: qHTS for Inhibitors of the Aldehyde Dehydrogenase Family (ALDH2) Confirmatory screens (AID 2061303; active means well fitted inhibition curve with a large enough effect; title and protocol of this record describe different tests; further: nearly all actives have a fitted effect of over 45% in size; further: potency means the concentration at half of the fitted maximal effect)
# [2] = qHTS for Inhibitors of the Aldehyde Dehydrogenase Family (ALDH1A2, ALDH1A3, ALDH2, ALDH3A1) (AID 2061307); further: nearly all actives have a fitted effect of over 50% in size; on potency: test system not described further here; potency means the concentration at half of the fitted maximal effect
# [3] = target: Aldehyde dehydrogenase, mitochondrial (Homo sapiens) (UniProt P05091); experiment: qHTS for Inhibitors of the Aldehyde Dehydrogenase Family (ALDH2) Primary screen (AID 2061308); further: nearly all actives have a fitted effect of over 55% in size; further: potency means the concentration at half of the fitted maximal effect
# [4] = target: Retinaldehyde dehydrogenase 3 (Homo sapiens) (UniProt P47895); experiment: qHTS for Inhibitors of the Aldehyde Dehydrogenase Family (ALDH1A3) Confirmatory screens (AID 2061311); further: nearly all actives have a fitted effect of over 60% in size; further: potency means the concentration at half of the fitted maximal effect
# [5] = target: Retinal dehydrogenase 2 (Homo sapiens) (UniProt O94788); experiment: qHTS for Inhibitors of the Aldehyde Dehydrogenase Family (ALDH1A2) Confirmation screens (AID 2061314); further: nearly all actives have a fitted effect of over 65% in size; further: potency means the concentration at half of the fitted maximal effect
# [6] = target: Retinaldehyde dehydrogenase 3 (Homo sapiens) (UniProt P47895); experiment: qHTS for Inhibitors of the Aldehyde Dehydrogenase Family (ALDH1A3) Validation screen (AID 2061312); further: nearly all actives have a fitted effect of over 45% in size; further: potency means the concentration at half of the fitted maximal effect
# [7] = target: Retinaldehyde dehydrogenase 3 (Homo sapiens) (UniProt P47895); experiment: qHTS for Inhibitors of the Aldehyde Dehydrogenase Family (ALDH1A3) Primary screen (AID 2061315)
# [8] = target: Aldehyde dehydrogenase 1A1 (Homo sapiens) (UniProt P00352); experiment: qHTS for Inhibitors of the Aldehyde Dehydrogenase Family (ALDH1A1) Confirmatory screens (AID 2061316); further: nearly all actives have a fitted effect of over 65% in size; further: potency means the concentration at half of the fitted maximal effect
SMILES,Potency [1],Potency [2],Potency [3],Potency [4],Potency [5],Potency [6],Potency [7],Potency [8]
CCCCOc1ccc(S(=O)(=O)NCc2csc(-c3ccc(OC)cc3)n2)cc1,inactive,–,–,–,–,–,–,–
CC(C)C[C@H]1C(=O)N2CCC[C@H]2[C@]2(O)O[C@](NC(=O)[C@@H]3C=C4c5cccc6[nH]c(Br)c(c56)C[C@H]4N(C)C3)(C(C)C)C(=O)N12,inactive,inactive,–,–,–,–,–,–
CC(C)c1ccccc1-c1ncc(F)c(NCc2ccc(-c3cccnc3)cc2)n1,5.01 µM (active),14.1 µM (active),inactive,8.96 µM (active),inactive,–,–,–
C[S+](=O)([O-])c1ccc(-c2ncc3c(n2)OCCN(Cc2ccc(F)cc2F)C3=O)cc1,15.8 µM (active),–,–,–,–,–,–,–
Cc1cc2occ(CN(C)CCN(C)Cc3cn(-c4cccc(C(F)(F)F)c4)c4ccccc34)c(=O)c2cc1C,inactive,inactive,inactive,inactive,inactive,inactive,inactive,10.1 µM (active)
O=c1[nH]c2cccc(N3CCN(Cc4ccc(-c5ccccc5)cc4)CC3)c2o1,inactive,inactive,inactive,inactive,inactive,inactive,inactive,inactive
CCN1CCN(C(=O)N[C@@H](C(=O)N[C@@H]2C(=O)N3[C@@H]2SC(C)(C)[C@@H]3C(=O)O)c2ccccc2)C(=O)C1=O,inactive,inactive,inactive,inactive,inactive,inactive,inactive,inactive
O=C(CNC(=O)c1ccc(-c2cccc(C(F)(F)F)c2)cc1)NCc1ccccc1,inactive,–,–,–,–,–,–,–
COc1ccc(-c2nc3ccccc3s2)cc1,inactive,1.7 µM (active),inactive,1.42 µM (active),inactive,–,–,–
O=C(Nc1ccccc1Cl)c1cnc2ccc(C3CCNCC3)cn12,inactive,inactive,inactive,inactive,inactive,inactive,inactive,–
COc1ccc2ccc(OCc3nc(C(=O)N(C)CC(C)O)co3)cc2c1 (stereo not drawn),inactive,–,–,–,–,–,–,–
CCOc1ccc(CC(=O)Nc2ccc3c(c2)N(C)C(=O)c2ccccc2S3)cc1OCC,inactive,–,–,–,–,–,–,–
C=C(C(=O)OC)C1CCC2(C)C(O[C@@H]3O[C@H](CO)[C@@H](O)[C@H](O)[C@H]3O)CC(=O)C(C)C2C1O (stereo partly drawn),inactive,inactive,inactive,11 µM (active),inactive,–,–,–
Cc1noc(-c2ccn3c(CNC(=O)c4cccc(F)c4)nnc3c2)n1,inactive,–,–,–,–,–,–,–
O=c1c2nc(-c3ccc(F)cc3)ccc2ncn1Cc1ccccn1,inactive,–,–,–,–,–,–,–
C[C@@H](NC(=O)Nc1ccc(Cl)cc1)c1onc(-c2ccc(F)cc2)c1C(=O)O,inactive,–,–,–,–,–,–,–
COc1ccc2c(c1)CCc1c(C(=O)Nc3ccc(F)c(Cl)c3)noc1-2,inactive,–,–,–,–,–,–,–
Nc1ncnc2c1ncn2[C@@H]1O[C@H](CN[S+](=O)([O-])NC(=O)c2cccc(-c3noc(-c4ccccc4F)n3)c2)[C@@H](O)[C@H]1O,inactive,1.2 µM (active),inactive,0.252 µM (active),14.2 µM (active),–,–,–
Cn1c(=O)c2sccc2n2c(CCCC(=O)Nc3ccc(F)c(F)c3)nnc12,inactive,–,–,–,–,–,–,–
CCC(=O)Nc1cccc(-c2cn3c(C)csc3n2)c1,inactive,–,–,–,–,–,–,–
C[C@H]1CO[C@@H]2Cn3cc(C(=O)NCc4ccc(F)cc4F)c(=O)c(O)c3C(=O)N12,inactive,inactive,inactive,inactive,inactive,inactive,inactive,inactive

SMILES,Potency [1],Potency [2],Potency [3],Potency [4],Potency [5],Potency [6],Potency [7],Potency [8]
O=C(Nc1ccc(F)c(C(F)(F)F)c1)Nc1nnc(C2CCCCC2)s1,inactive,inactive,8.91 µM (active),inactive,inactive,–,inactive,–
CCN1CCN(c2ccc(Nc3ccc(-c4ccc(C(N)=O)cc4)n4ncnc34)cc2)CC1,inactive,inactive,inactive,–,–,–,–,–
OCc1cccc(-c2ccc3ncc(Nc4cccnc4)n3n2)c1,inactive,–,–,–,–,–,–,–
O=C1C(=O)N(C2CCN(C(=O)c3ccc(F)cc3)CC2)CCN1Cc1ccc(F)cc1,inactive,–,–,–,–,–,–,–
FC(F)(F)c1ccccc1-c1nc(NCc2ccc(-c3cccnc3)cc2)c2ccccc2n1,inactive,inactive,inactive,10.1 µM (active),inactive,–,inactive,–
COc1ccc(O)c(C2Nc3ccccc3C(=O)N2Cc2ccccc2)c1 (stereo not drawn),inactive,12.7 µM (active),inactive,–,–,–,–,–
O=C(CCC1CCCN(S(=O)(=O)c2ccc(F)cc2)C1)NCCCN1CCOCC1 (stereo not drawn),inactive,–,–,–,–,–,–,–
O=C(NCc1cccs1)c1nc(-c2ccc(F)cc2)c2ccccn12,inactive,inactive,–,–,–,–,–,–
COc1cccc(N2CCN(C(=O)CCS(=O)(=O)c3ccc4c(c3)oc(=O)n4C)CC2)c1,inactive,–,–,–,–,–,–,–
O=C([C@H]1C[C@H](Oc2ccccc2)CN1S(=O)(=O)c1ccc(F)cc1)N1CCOCC1,inactive,–,–,–,–,–,–,–
Oc1cc(Nc2ccccc2)cc2cccnc12,inactive,inactive,inactive,0.283 µM (active),inactive,–,–,–
COc1cccc(CNC(=O)C2c3ccccc3CC(=O)N2C(C)C)c1 (stereo not drawn),inactive,–,–,–,–,–,–,–
COc1nc2ccc(Br)cc2cc1[C@@H](c1ccccc1)[C@@](O)(CCN(C)C)c1cccc2ccccc12,1.27 µM (active),0.896 µM (active),0.708 µM (active),8.96 µM (active),1.79 µM (active),1.26 µM (active),–,0.142 µM (active)
Cc1ccc([S+](=O)([O-])NCCNC(=O)c2ccc(-c3cccc(C(F)(F)F)c3)cc2)cc1,inactive,–,–,–,–,–,–,–
CC(C)C(=O)Nc1ccc(C2(C(=O)N3CCN(c4ccccc4)CC3)CCCCC2)cc1,inactive,–,–,–,–,–,–,–
COCc1cccc(-c2ccc3c(n2)c(=O)ncn3Cc2ccccc2)c1,inactive,–,–,–,–,–,–,–
O=[S+]([O-])(NCc1nccs1)c1ccc(Nc2nc(-c3ccccc3)cs2)cc1,inactive,inactive,inactive,inactive,inactive,–,inactive,–
NC1CCN(c2cnc3c(O)ccc(C(=O)O)c3c2)CC1,inactive,inactive,inactive,20.1 µM (active),14.2 µM (active),–,inactive,–
COc1cccc(C2c3c(ncn(CCCN4CCOCC4)c3=N)Oc3ccc4ccccc4c32)c1 (stereo not drawn),inactive,inactive,inactive,inactive,inactive,–,inactive,inactive
Nc1ccc(S(=O)(=O)N2CCN(S(=O)(=O)c3c(F)cccc3F)CC2)cc1,inactive,inactive,inactive,inactive,inactive,–,inactive,–
Cc1ccc(OCCn2c(CCNC(=O)c3ccccc3C(F)(F)F)nc3ccccc32)cc1,inactive,inactive,inactive,inactive,inactive,–,inactive,–

SMILES,Potency [1],Potency [2],Potency [3],Potency [4],Potency [5],Potency [6],Potency [7],Potency [8]
Cc1cc(C)n2ncc(C(=O)Nc3ccc4c(c3)OCO4)c2n1,inactive,inactive,inactive,inactive,inactive,–,inactive,–
O=C1c2ccccc2NC(c2ccc(-c3ccc(Br)cc3)o2)N1O (stereo not drawn),0.891 µM (active),11.3 µM (active),1 µM (active),12.7 µM (active),12.7 µM (active),–,inactive,–
O=C(O)c1ccc(S(=O)(=O)N[C@H](Cc2ccccc2)C(=O)O)cc1,inactive,inactive,inactive,inactive,inactive,–,inactive,inactive
O=C(C1CCN(c2nc(-c3ccc(Br)cc3)cs2)CC1)N1CCNCC1,inactive,inactive,inactive,inactive,inactive,–,inactive,25.2 µM (active)
Cn1nnnc1Sc1ncnc2scc(Br)c12,inactive,inactive,inactive,inactive,inactive,–,inactive,–
COc1cc(CNc2ncnc3ccc(-c4c(C)noc4C)cc23)cc(OC)c1OC,inactive,inactive,inactive,inactive,inactive,–,inactive,–
Cc1nc2ccc(Nc3nc(Nc4c(C)cc(C=CC#N)cc4C)nc4nc[nH]c34)cc2s1,inactive,10.1 µM (active),inactive,inactive,inactive,–,inactive,–
COc1cc(F)cc(F)c1[S+](=O)([O-])N1CCN([S+](=O)([O-])c2ccc3c(c2)OCCO3)CC1,inactive,inactive,inactive,inactive,inactive,–,inactive,inactive
COc1ccc(C2=Nn3c(nnc3-c3cccc(OC)c3OC)SC2)cc1,inactive,inactive,inactive,inactive,inactive,–,inactive,inactive
O=C(NC1CCCc2c1cnn2-c1ccc(F)cc1F)c1ccncc1 (stereo not drawn),inactive,inactive,inactive,inactive,inactive,–,inactive,–
NC(=O)C1CCN(c2ncc(-c3ccc(Cl)cc3)s2)CC1,inactive,12.7 µM (active),inactive,inactive,inactive,–,inactive,–
Cc1cn([C@H]2C[C@H](N[S+](=O)([O-])Cc3ccc(Cl)cc3)[C@@H](CO)O2)c(=O)[nH]c1=O,inactive,inactive,inactive,inactive,inactive,–,inactive,–
CC(=O)Nc1sc2c(c1-c1cc3ccccc3[nH]1)CCNC2,inactive,inactive,inactive,inactive,28.3 µM (active),–,inactive,–
C[C@@H](N)C(=O)Nc1ccc(Cl)cc1C(=O)c1ccc[nH]1,inactive,inactive,inactive,inactive,inactive,–,inactive,–
COc1ccc(C=O)cc1COc1ccc(NC(C)=O)cc1,3.16 µM (active),0.318 µM (active),inactive,15.8 µM (active),3.18 µM (active),–,inactive,–
CC(=O)Nc1sc2c(c1-c1cnn(C(C)=O)c1)CCNC2,inactive,inactive,inactive,inactive,inactive,–,inactive,–
CC(C)(C)OC(=O)N1CCN(c2ccc(NCc3cnc(-c4ccc(C#N)cc4)o3)cc2)CC1,0.4 µM (active),0.252 µM (active),0.316 µM (active),inactive,inactive,–,inactive,inactive
Cc1ccc(CNc2ccc(N3CCNCC3=O)cc2)cc1,inactive,inactive,inactive,14.2 µM (active),10.1 µM (active),–,inactive,–
O=C1CCCC2=C1C(c1cccnc1Cl)N=C(Nc1nc3ccccc3o1)N2 (stereo not drawn),inactive,inactive,inactive,inactive,22.5 µM (active),–,inactive,–
